This note sets out measurements from PMC7862700, “An all-to-all approach to the identification of sequence-specific readers for epigenetic DNA modifications on cytosine”.

What all share (assay): DAPPL (digital affinity profiling via proximity ligation, sequencing); 10 mM Tris-HCl pH 7.5, 50 mM NaCl, 1 mM DTT, 4% glycerol, room temperature, 30 min; GST-TFs on glutathione beads, 16-mer random dsDNA library, 0.1% formaldehyde crosslink after washing; high values mean tight binding
One assay has as its target T1, FEV (Homo sapiens, UniProt Q99581 1-238).
T1 sequence: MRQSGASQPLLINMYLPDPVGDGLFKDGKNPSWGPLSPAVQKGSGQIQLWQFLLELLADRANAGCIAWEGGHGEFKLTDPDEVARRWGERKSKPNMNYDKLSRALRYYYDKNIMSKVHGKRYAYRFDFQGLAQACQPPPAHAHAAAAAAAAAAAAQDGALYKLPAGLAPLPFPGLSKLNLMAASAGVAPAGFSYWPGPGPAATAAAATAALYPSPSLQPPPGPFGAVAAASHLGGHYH
As to conditions: protein: recombinant; tags: N-terminal GST; dsDNA, one strand shown. In outline:
(§1)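 Yeast served to express human transcription factors as GST fusions, which were then captured on glutathione beads and labelled with DNA barcodes. Pooled with a tag-only sample, they were incubated with 200 nmole of a 16-mer random double-stranded DNA library for 30 min at room temperature in Tris/NaCl/DTT/glycerol buffer, washed, crosslinked with 0.1% formaldehyde, ligated by proximity, amplified by PCR and sequenced. Dividing each hexamer's read frequency for a factor by its frequency for the tag-only sample gives the binding signal.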

Another assay deals with ETV5 (Homo sapiens, UniProt P41161 1-510). The note with it: protein: recombinant; tags: N-terminal GST; dsDNA, one strand shown. In outline: as §1
ETV5, sequence (P41161 whole entry): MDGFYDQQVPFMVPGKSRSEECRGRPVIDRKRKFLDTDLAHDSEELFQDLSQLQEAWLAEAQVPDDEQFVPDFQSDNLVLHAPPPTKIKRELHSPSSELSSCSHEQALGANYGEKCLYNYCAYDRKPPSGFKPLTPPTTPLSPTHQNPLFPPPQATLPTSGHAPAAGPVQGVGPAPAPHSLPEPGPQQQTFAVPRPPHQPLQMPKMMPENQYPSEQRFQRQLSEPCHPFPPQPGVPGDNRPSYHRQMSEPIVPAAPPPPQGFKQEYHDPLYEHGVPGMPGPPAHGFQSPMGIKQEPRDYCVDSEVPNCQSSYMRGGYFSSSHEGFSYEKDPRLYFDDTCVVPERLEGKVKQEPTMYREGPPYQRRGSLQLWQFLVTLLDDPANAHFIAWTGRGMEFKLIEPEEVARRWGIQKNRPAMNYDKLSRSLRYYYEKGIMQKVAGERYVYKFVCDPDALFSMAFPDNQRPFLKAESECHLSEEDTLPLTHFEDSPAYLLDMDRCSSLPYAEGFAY
Another assay has as its target HSF1 (Homo sapiens, UniProt Q00613 1-529). The note with it: protein: recombinant; tags: N-terminal GST; chain copies: 3; dsDNA, one strand shown. In outline: as §1
Another assay concerns the target T2, SPIC (Homo sapiens, UniProt Q8N5J4 1-248).
T2 sequence: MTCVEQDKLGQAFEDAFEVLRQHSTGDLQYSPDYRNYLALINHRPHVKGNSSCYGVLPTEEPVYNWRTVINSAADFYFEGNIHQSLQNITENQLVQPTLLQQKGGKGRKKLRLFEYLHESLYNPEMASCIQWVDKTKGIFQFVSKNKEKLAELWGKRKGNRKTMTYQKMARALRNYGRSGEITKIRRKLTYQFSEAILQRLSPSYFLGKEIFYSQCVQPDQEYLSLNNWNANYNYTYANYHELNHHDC
The note with it: protein: recombinant; tags: N-terminal GST; dsDNA, one strand shown. In outline:
as §1

In the next assay the target is ELF4 (Homo sapiens, UniProt Q99607 1-663). The note with it: protein: recombinant; tags: N-terminal GST; dsDNA, one strand shown. The method in brief: as §1
ELF4, sequence (Q99607 whole entry): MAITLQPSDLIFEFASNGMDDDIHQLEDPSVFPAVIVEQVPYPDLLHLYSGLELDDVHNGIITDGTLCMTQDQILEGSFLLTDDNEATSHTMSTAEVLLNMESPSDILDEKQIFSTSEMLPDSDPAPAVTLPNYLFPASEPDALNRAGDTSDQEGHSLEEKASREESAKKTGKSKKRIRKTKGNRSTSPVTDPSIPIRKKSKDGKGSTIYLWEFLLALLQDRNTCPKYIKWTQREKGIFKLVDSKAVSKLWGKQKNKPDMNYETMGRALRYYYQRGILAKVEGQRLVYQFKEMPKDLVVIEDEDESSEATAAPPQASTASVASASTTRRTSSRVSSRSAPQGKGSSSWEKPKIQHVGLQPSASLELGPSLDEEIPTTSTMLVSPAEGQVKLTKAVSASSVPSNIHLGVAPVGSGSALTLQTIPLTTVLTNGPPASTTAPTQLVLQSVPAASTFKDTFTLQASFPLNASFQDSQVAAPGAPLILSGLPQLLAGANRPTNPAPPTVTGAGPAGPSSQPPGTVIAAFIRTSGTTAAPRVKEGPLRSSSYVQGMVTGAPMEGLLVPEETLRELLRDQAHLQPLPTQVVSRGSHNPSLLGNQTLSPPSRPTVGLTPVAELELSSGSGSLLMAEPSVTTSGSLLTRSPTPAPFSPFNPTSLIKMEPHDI
A further assay deals with T3, ELK4 (Homo sapiens, UniProt P28324-2 1-405).
T3 sequence: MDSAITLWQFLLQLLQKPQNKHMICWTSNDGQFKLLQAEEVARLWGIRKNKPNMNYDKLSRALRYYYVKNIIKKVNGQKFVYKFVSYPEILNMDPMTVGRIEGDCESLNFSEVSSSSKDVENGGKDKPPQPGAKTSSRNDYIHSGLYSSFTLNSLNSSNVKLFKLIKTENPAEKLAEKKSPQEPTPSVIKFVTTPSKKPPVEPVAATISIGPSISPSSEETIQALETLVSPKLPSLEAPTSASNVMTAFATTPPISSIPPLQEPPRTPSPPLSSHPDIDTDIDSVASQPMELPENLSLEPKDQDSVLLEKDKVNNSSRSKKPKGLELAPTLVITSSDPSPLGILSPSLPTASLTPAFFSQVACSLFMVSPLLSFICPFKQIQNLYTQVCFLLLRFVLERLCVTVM
The note with it: protein: recombinant; tags: N-terminal GST; dsDNA, one strand shown. The method in brief:
as §1

The next assay has as its target T4, ETV2 (Homo sapiens, UniProt O00321 1-342).
T4 sequence: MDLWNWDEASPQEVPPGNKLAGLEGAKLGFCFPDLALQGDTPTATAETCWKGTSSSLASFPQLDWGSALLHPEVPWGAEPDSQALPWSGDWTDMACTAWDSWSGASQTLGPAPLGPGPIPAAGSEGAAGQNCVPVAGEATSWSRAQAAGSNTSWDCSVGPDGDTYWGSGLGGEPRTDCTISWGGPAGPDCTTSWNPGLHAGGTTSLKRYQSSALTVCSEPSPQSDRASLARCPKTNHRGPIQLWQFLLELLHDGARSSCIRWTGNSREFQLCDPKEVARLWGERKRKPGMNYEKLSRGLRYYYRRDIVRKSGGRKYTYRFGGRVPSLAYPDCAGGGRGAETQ
The note with it: protein: recombinant; tags: N-terminal GST; dsDNA, one strand shown. In outline:
as §1

In another assay the target is T5, ELF3 (Homo sapiens, UniProt P78545 1-371).
T5 sequence: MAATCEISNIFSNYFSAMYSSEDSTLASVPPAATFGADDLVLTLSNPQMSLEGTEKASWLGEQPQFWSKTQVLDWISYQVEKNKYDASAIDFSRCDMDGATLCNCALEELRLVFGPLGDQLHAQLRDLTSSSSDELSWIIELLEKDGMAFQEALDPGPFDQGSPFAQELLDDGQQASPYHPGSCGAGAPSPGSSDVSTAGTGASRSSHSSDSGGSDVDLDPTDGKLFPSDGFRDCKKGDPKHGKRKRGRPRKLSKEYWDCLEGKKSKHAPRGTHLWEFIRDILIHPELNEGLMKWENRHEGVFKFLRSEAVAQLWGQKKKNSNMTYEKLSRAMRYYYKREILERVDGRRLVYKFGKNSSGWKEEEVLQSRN
The note with it: protein: recombinant; tags: N-terminal GST; dsDNA, one strand shown. In outline:
as §1

The target in the next assay is CRX (Homo sapiens, UniProt O43186 1-299). The note with it: protein: recombinant; tags: N-terminal GST; dsDNA, one strand shown. In outline: as §1
CRX, sequence (O43186 whole entry): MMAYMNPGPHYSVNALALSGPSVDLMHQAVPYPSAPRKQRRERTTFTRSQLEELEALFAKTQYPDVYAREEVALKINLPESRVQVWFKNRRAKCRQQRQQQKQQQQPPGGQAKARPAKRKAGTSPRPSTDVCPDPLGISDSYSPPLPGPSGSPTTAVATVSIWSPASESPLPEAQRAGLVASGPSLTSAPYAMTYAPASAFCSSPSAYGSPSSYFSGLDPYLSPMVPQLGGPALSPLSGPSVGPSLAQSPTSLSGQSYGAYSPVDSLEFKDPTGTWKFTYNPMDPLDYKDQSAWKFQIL
The target in another assay is ETV1 (Homo sapiens, UniProt P50549 1-477). As to conditions: protein: recombinant; tags: N-terminal GST; dsDNA, one strand shown. In outline: as §1
ETV1, sequence (P50549 whole entry): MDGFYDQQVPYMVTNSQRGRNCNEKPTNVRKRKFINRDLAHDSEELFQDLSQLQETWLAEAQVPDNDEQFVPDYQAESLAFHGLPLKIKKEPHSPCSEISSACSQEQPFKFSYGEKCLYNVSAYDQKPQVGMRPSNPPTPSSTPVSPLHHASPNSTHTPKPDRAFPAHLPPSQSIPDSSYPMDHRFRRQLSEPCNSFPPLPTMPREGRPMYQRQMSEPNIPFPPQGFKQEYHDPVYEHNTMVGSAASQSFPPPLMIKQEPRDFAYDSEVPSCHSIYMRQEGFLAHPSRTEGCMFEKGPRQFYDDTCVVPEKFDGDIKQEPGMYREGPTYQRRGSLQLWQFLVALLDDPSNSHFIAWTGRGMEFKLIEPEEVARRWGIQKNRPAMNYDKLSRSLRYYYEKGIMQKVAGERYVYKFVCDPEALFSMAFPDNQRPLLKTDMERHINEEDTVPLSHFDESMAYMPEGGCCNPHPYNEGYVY

HSF1, sequence (Q00613 whole entry): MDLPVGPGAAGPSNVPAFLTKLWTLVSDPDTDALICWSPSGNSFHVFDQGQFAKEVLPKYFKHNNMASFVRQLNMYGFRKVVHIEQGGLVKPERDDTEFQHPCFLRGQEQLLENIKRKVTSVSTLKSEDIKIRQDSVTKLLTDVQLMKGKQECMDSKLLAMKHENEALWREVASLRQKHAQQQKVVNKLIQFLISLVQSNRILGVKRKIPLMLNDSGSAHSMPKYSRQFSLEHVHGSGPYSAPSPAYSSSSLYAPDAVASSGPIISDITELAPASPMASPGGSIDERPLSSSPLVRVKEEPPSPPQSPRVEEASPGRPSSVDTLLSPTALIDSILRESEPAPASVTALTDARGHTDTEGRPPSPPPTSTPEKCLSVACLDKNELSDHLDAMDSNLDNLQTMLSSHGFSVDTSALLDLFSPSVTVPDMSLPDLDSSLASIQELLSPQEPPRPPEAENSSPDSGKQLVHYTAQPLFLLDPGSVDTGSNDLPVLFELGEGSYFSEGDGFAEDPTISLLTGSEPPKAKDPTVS

With CCGCAA, the binding signal was 1.29 fold enrichment (6-mer frequency, TF over GST control) with FEV; 1.3 fold enrichment (6-mer frequency, TF over GST control) with ETV5; 1.07 fold enrichment (6-mer frequency, TF over GST control) with HSF1; 1.42 fold enrichment (6-mer frequency, TF over GST control) with SPIC; 1.31 fold enrichment (6-mer frequency, TF over GST control) with ELF4; 1.36 fold enrichment (6-mer frequency, TF over GST control) with ELK4. Also, the binding signal with ETV2 is 1.35 fold enrichment (6-mer frequency, TF over GST control); in the assay with ELF3, 1.39 fold enrichment (6-mer frequency, TF over GST control); with CRX it was 1.01 fold enrichment (6-mer frequency, TF over GST control); with ETV1 it was 1.38 fold enrichment (6-mer frequency, TF over GST control).

Regarding CCCTCT, the binding signal was 1.35 fold enrichment (6-mer frequency, TF over GST control) with FEV; 1.33 fold enrichment (6-mer frequency, TF over GST control) with ETV5; 1.29 fold enrichment (6-mer frequency, TF over GST control) in the assay with HSF1; 1.14 fold enrichment (6-mer frequency, TF over GST control) in the assay with SPIC; 1.46 fold enrichment (6-mer frequency, TF over GST control) with ELF4; 1.6 fold enrichment (6-mer frequency, TF over GST control) in the assay with ELK4. Also, the binding signal in the assay with ETV2 is 1.32 fold enrichment (6-mer frequency, TF over GST control); with ELF3 it was 1.34 fold enrichment (6-mer frequency, TF over GST control); in the assay with CRX, 1.36 fold enrichment (6-mer frequency, TF over GST control); in the assay with ETV1, 1.25 fold enrichment (6-mer frequency, TF over GST control).

AAGCTG: the binding signal was 1.14 fold enrichment (6-mer frequency, TF over GST control) with FEV; 1.08 fold enrichment (6-mer frequency, TF over GST control) with ETV5; 1.25 fold enrichment (6-mer frequency, TF over GST control) in the assay with HSF1; 1.08 fold enrichment (6-mer frequency, TF over GST control) with SPIC; 1.08 fold enrichment (6-mer frequency, TF over GST control) with ELF4; 1.19 fold enrichment (6-mer frequency, TF over GST control) in the assay with ELK4. Further, the binding signal with ETV2 is 1.17 fold enrichment (6-mer frequency, TF over GST control); with ELF3, 1.28 fold enrichment (6-mer frequency, TF over GST control); with CRX, 1.59 fold enrichment (6-mer frequency, TF over GST control); with ETV1 it was 1.12 fold enrichment (6-mer frequency, TF over GST control).

With CTCGGC, the binding signal in the assay with FEV is 1.29 fold enrichment (6-mer frequency, TF over GST control); in the assay with ETV5, 1.41 fold enrichment (6-mer frequency, TF over GST control); in the assay with HSF1 it was 1.31 fold enrichment (6-mer frequency, TF over GST control); with SPIC, 1.26 fold enrichment (6-mer frequency, TF over GST control); in the assay with ELF4, 1.56 fold enrichment (6-mer frequency, TF over GST control); in the assay with ELK4, 1.39 fold enrichment (6-mer frequency, TF over GST control). For the same sequence, the binding signal with ETV2 is 1.34 fold enrichment (6-mer frequency, TF over GST control); with ELF3 it was 1.52 fold enrichment (6-mer frequency, TF over GST control); in the assay with CRX, 1.13 fold enrichment (6-mer frequency, TF over GST control); with ETV1, 1.54 fold enrichment (6-mer frequency, TF over GST control).

Turning to CGAAAG, the binding signal was 1.04 fold enrichment (6-mer frequency, TF over GST control) with FEV; 1.1 fold enrichment (6-mer frequency, TF over GST control) with ETV5; 1.81 fold enrichment (6-mer frequency, TF over GST control) with HSF1; 1.03 fold enrichment (6-mer frequency, TF over GST control) with SPIC; 1.06 fold enrichment (6-mer frequency, TF over GST control) with ELF4; 1.09 fold enrichment (6-mer frequency, TF over GST control) with ELK4. Moreover, the binding signal with ETV2 was 1.13 fold enrichment (6-mer frequency, TF over GST control); with ELF3, 1.21 fold enrichment (6-mer frequency, TF over GST control); in the assay with CRX, 1.11 fold enrichment (6-mer frequency, TF over GST control); with ETV1, 1.01 fold enrichment (6-mer frequency, TF over GST control).

Take TTCCCT: the binding signal in the assay with FEV was 1.64 fold enrichment (6-mer frequency, TF over GST control); with ETV5, 1.69 fold enrichment (6-mer frequency, TF over GST control); with HSF1 it was 1.52 fold enrichment (6-mer frequency, TF over GST control); in the assay with SPIC it was 1.84 fold enrichment (6-mer frequency, TF over GST control); with ELF4, 1.79 fold enrichment (6-mer frequency, TF over GST control); in the assay with ELK4, 1.65 fold enrichment (6-mer frequency, TF over GST control). Also, the binding signal in the assay with ETV2 was 1.62 fold enrichment (6-mer frequency, TF over GST control); in the assay with ELF3, 1.57 fold enrichment (6-mer frequency, TF over GST control); with CRX it was 1.31 fold enrichment (6-mer frequency, TF over GST control); with ETV1, 1.68 fold enrichment (6-mer frequency, TF over GST control).

Take TCCTTA: the binding signal is 1.48 fold enrichment (6-mer frequency, TF over GST control) with FEV; 1.52 fold enrichment (6-mer frequency, TF over GST control) with ETV5; 1.54 fold enrichment (6-mer frequency, TF over GST control) in the assay with HSF1; 1.66 fold enrichment (6-mer frequency, TF over GST control) with SPIC; 1.56 fold enrichment (6-mer frequency, TF over GST control) with ELF4; 1.41 fold enrichment (6-mer frequency, TF over GST control) with ELK4. The binding signal is 1.59 fold enrichment (6-mer frequency, TF over GST control) in the assay with ETV2; 1.43 fold enrichment (6-mer frequency, TF over GST control) with ELF3; 1.83 fold enrichment (6-mer frequency, TF over GST control) with CRX; 1.56 fold enrichment (6-mer frequency, TF over GST control) with ETV1.
